Screens as filed in PubChem.
Only some compounds are listed: those with a hit (about 2.3% of all), similar ones and a draw of the others.
CHRM1 PAM: potentiates human M1 receptor response to acetylcholine; P11229; CHO-K1 hM1, Fluo-8 calcium fluorescence, ACh EC20; 0% = ACh EC20, 100% = maximal ACh; AID 588819; activation, % at 3 µM; actives 0.088% (n = 360,000); in the data active = activation above about 19%, passing the limit was not always enough
Target sequence (P11229 whole entry, looked up): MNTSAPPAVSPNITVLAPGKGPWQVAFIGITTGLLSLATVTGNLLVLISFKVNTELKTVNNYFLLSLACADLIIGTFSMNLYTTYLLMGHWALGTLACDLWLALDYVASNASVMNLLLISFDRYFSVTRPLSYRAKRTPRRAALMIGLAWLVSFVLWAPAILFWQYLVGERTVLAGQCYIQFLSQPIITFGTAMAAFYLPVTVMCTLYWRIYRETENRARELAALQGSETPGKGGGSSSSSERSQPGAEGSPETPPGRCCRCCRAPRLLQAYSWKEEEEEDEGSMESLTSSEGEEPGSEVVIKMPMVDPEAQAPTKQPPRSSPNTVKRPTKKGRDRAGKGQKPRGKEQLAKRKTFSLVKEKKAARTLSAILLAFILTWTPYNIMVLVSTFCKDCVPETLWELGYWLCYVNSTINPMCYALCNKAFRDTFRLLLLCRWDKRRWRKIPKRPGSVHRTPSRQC
CHO-K1 Ca antag: nonselective inhibitor or artifact in parental CHO-K1 cells; ATP-induced calcium, Fluo-8 fluorescence; inhibition, % at 3 µM; actives 0.6% (n = 360,000);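 active = inhibition above a per-plate cutoff, the plate's mean sample inhibition plus 3 SD, cut at about 24% in these data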;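 note: 0% = DMSO plus EC80 ATP and 100% = DMSO alone without ATP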
CHRM1 antagonist: antagonists of human M1 muscarinic receptor | actives 1.3% (n = 360,000) | CHO-K1 hM1, Fluo-8 calcium fluorescence, ACh EC80 antagonist | AID 588852 | inhibition, % at 3 µM | P11229;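 active = percent inhibition above its own plate's cutoff, namely the mean of that plate's compound wells plus 3 SD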;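 note: peak over basal fluorescence ratio during 140 s after agonist addition; 0% = ACh EC80 plus DMSO and 100% = DMSO alone without agonist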
CHO-K1 Ca ag: M1 agonist counterscreen hit in parental CHO-K1 cells | Fluo-8 calcium fluorescence; scaled to maximal ATP response, vehicle zero | activation, % at 3 µM | actives 0.48% (n = 360,000) | AID 602248; in the data active = activation above about 15%;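 note: untransfected CHO-K1 host cells lacking M1 receptor as counterscreen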
CHO-K1 Ca PAM: counter-screen for M1 PAMs: effect in parental CHO-K1 cells. ATP EC20, Fluo-8 calcium fluorescence; 0% at ATP EC20, 100% at ATP max. activation, % at 3 µM. actives 0.02% (n = 360,000);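 active = activation above the run cutoff, the mean activation of all test compounds plus 3 SD, cut at about 40% in these data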;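 note: peak over basal fluorescence ratio in a 140 s read after ATP addition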
CHRM1 agonist: human M1 muscarinic receptor agonism; CHO-K1 hM1, Fluo-8 calcium fluorescence, agonist mode; 0% DMSO, 100% acetylcholine EC100; activation, % at 3 µM; actives 0.33% (n = 360,000);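 active = activation above the run's mean compound activation plus 3 SD, cut at about 16% in these data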;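 note: peak over basal fluorescence ratio within a 140 s kinetic read after compound addition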
* = called active by the depositor.

How did CC(=O)Oc1c(Cl)cc(N(C(C)=O)S(=O)(=O)c2ccccc2)c2ccccc12 do in these assays?
CHRM1 PAM: 7; CHO-K1 Ca antag: -9; CHRM1 antagonist: -9; CHO-K1 Ca ag: 2; CHO-K1 Ca PAM: 20; CHRM1 agonist: -2

What do the screens show for `O=C(c1cccnc1)N1CCCC(Nc2ccc(F)cc2)C1` (centres undefined)?
CHRM1 PAM: 2; CHO-K1 Ca antag: -4; CHRM1 antagonist: 0; CHO-K1 Ca ag: 2; CHO-K1 Ca PAM: 6; CHRM1 agonist: 0

Results for Cc1ccc(S(=O)(=O)N2C[C@@H]3CCCC[C@@H]3[C@@H](C)[C@H]2c2cn(Cc3ccccc3)c3ncccc23)cc1 ?
CHRM1 PAM: 29*; CHO-K1 Ca antag: -17; CHRM1 antagonist: -2; CHO-K1 Ca ag: -1; CHO-K1 Ca PAM: 9; CHRM1 agonist: 4

What do the screens show for `O=C(CCN1C(=O)/C(=C/c2ccccc2)SC1=S)NCCCN1CCOCC1`?
CHRM1 PAM: 7; CHO-K1 Ca antag: 2; CHRM1 antagonist: -10; CHO-K1 Ca ag: 5; CHO-K1 Ca PAM: -7; CHRM1 agonist: -7

How did C[C@@H]1COc2cccc(N3CCC[C@@H]3CO)c2S(=O)(=O)N1 do in these assays?
CHO-K1 Ca antag: -4; CHO-K1 Ca ag: 0; CHO-K1 Ca PAM: -4

How did CC(CCc1ccccc1)NC(=O)CN1CCN(Cc2ccc(Cl)cc2)C1=O (centres undefined) do in these assays?
CHRM1 PAM: -7; CHO-K1 Ca antag: 28*; CHRM1 antagonist: 6; CHO-K1 Ca ag: 0; CHO-K1 Ca PAM: -11; CHRM1 agonist: -7

What do the screens show for `N/C(=N/OC(=O)c1ccc(Cl)cc1)c1ncc([N+](=O)[O-])s1`?
CHRM1 PAM: 20; CHO-K1 Ca antag: 29*; CHRM1 antagonist: -27; CHO-K1 Ca ag: 0; CHO-K1 Ca PAM: -25; CHRM1 agonist: 2

Results for CC(=O)NNC(=O)c1sc(=S)n(C)c1C ?
CHRM1 PAM: 10; CHO-K1 Ca antag: 9; CHRM1 antagonist: -3; CHO-K1 Ca ag: 19*; CHO-K1 Ca PAM: 10; CHRM1 agonist: 8

Results for CN(C)S(=O)(=O)c1cccc(NC(=O)CNc2cccc(S(=O)(=O)N3CCCCC3)c2)c1 ?
CHRM1 PAM: -4; CHO-K1 Ca antag: -5; CHRM1 antagonist: 2; CHO-K1 Ca ag: 6; CHO-K1 Ca PAM: 15; CHRM1 agonist: -5

Results for O=C(CCCOc1ccc(Br)cc1)Nc1ccc(S(=O)(=O)N2CCOCC2)cc1 ?
CHRM1 PAM: -13; CHO-K1 Ca antag: 5; CHRM1 antagonist: 32*; CHO-K1 Ca ag: 13; CHO-K1 Ca PAM: -10; CHRM1 agonist: 3

What do the screens show for `N#Cc1c(C(F)(F)F)cc(-c2ccccc2)n(N)c1=O`?
CHRM1 PAM: 10; CHO-K1 Ca antag: 31*; CHRM1 antagonist: -15; CHO-K1 Ca ag: 3; CHO-K1 Ca PAM: -5; CHRM1 agonist: -3

What do the screens show for `CCCc1cc(NCc2ccccn2)n2c(nc3ccccc32)c1C#N`?
CHRM1 PAM: -4; CHO-K1 Ca antag: -4; CHRM1 antagonist: 2; CHO-K1 Ca ag: 15*; CHO-K1 Ca PAM: 13; CHRM1 agonist: -6

Results for Cc1cc[n+](CC(=O)c2ccc(NC(=O)c3ccccc3)cc2)cc1 ?
CHRM1 PAM: -12; CHO-K1 Ca antag: 7; CHRM1 antagonist: 32*; CHO-K1 Ca ag: 0; CHO-K1 Ca PAM: -11; CHRM1 agonist: -6

Results for COc1ccc(CCNC(=O)CSc2nc3[nH]ncc3c(=O)n2-c2ccc(Br)cc2)cc1OC ?
CHRM1 PAM: -4; CHO-K1 Ca antag: -17; CHRM1 antagonist: 2; CHO-K1 Ca ag: 0; CHO-K1 Ca PAM: 7; CHRM1 agonist: 25*

How did Cc1cc(Cl)ccc1OCC(=O)OCC(=O)c1c(N)n(C)c(=O)n(C)c1=O do in these assays?
CHRM1 PAM: 2; CHO-K1 Ca antag: -3; CHRM1 antagonist: 7; CHO-K1 Ca ag: 0; CHO-K1 Ca PAM: 0; CHRM1 agonist: -1

How did CCCCN(CC)CCCNC(=O)CN1C(=O)CSc2ccc(S(=O)(=O)N3CCOCC3)cc21 do in these assays?
CHRM1 PAM: -5; CHO-K1 Ca antag: 0; CHRM1 antagonist: 0; CHO-K1 Ca ag: 0; CHO-K1 Ca PAM: -7; CHRM1 agonist: -16
